Bioassay records (PubChem)
Hits are enriched below; roughly 4.7% of the tested compounds scored in any of these assays.
D1 potentiator: human D1 dopamine receptor positive modulation | potentiation, % at 10 µM | HEK293 TREx D1 cells, calcium flux, dopamine EC20 potentiation | AID 504651 | actives 0.036% (n = 360,000); in the data active = potentiation above about 30%; also: 0% is about no effect
Target sequence (P21728 whole entry, looked up): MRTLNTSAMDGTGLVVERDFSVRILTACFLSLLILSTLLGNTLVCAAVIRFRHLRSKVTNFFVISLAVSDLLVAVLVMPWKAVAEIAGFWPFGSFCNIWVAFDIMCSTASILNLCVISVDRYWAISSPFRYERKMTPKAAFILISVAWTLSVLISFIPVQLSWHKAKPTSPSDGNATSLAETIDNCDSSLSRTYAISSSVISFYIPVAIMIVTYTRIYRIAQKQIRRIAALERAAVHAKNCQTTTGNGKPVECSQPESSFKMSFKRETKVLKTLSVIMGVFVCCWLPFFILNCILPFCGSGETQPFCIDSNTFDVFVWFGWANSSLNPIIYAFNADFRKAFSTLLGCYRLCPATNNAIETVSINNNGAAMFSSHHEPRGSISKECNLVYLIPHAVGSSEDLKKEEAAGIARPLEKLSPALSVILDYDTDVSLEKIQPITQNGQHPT
D1 agonist: human D1 receptor agonism; AID 504660; HEK293 T-REx D1 cells, calcium flux, agonist mode; P21728; actives 1% (n = 360,000); activation, % at 2 µM; also: 0% is about no effect
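Inducible HEK293 T-REx D1 cells, force-coupled to calcium signalling, were plated at 4000 cells/well with tetracycline and held overnight at 30 C. After no-wash calcium dye loading, compound-evoked calcium rise over 180 s flagged agonists.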
TRHR agonist: activates the human TRH receptor; activation, % at 2 µM; AID 493084; P34981; actives 0.18% (n = 360,000); TRHR cells, calcium flux fluo-8, FDSS agonist mode; also: 0% is about no effect
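Steps: seed TRHR cells overnight; add fluo-8 no-wash Ca dye, RT 30 min–1.5 h; record 10 s baseline; pin-transfer compounds; monitor fluorescence 1 cycle/s for the agonist window. Calcium increases flag candidate agonists.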
D1 antag: blocks dopamine activation of the human D1 receptor; P21728; HEK293 TREx D1 cells, calcium flux, dopamine EC80; stronger effect = lower value; activity change, negative = inhibition, % at 10 µM; actives 3.2% (n = 360,000); AID 504652; in the data active = activity change below about -30%; also: % is scaled to controls: 0 for no effect and ±100 for the full control effect
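After overnight tetracycline induction at 30 C, force-coupled D1 HEK293 cells took up a no-wash calcium dye at room temperature. Compounds were added and monitored 180 s, and the response to EC80 dopamine was then recorded.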
TRHR enhancer: allosteric enhancers of human TRH receptor; TRHR cells, fluo-8 calcium fluorescence, EC20 TRH enhancement; P34981; actives 0.66% (n = 360,000); enhancement, % at 2 µM; in the data active = enhancement above about 30%; also: 0% is about no effect
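TRHR-expressing cells loaded with fluo-8 calcium dye were read kinetically (ex 480/em 530) during compound addition, then stimulated with an EC20 of TRH (10 nM final). Enhancement of the Gq-mediated intracellular calcium response was scored.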
* hit, by the source's call; · = no result shown. Rule as the data show it, unless noted: active = activation above about 30%; inactive = the rest.

SMILES	D1 potentiator	D1 agonist	TRHR agonist	D1 antag	TRHR enhancer
O=C(Nc1ccc(-c2nc3ccccc3[nH]2)cc1)c1ccco1	-16	1	0	-46*	-12
O=C(COCc1cc(-c2ccc3c(c2)OCO3)on1)Nc1cc(Cl)ccc1O	-2	5	0	2	6
CCc1cn(C2CC(O)C(CO)O2)c(=O)[nH]c1=O (configuration not stated)	-4	2	-1	-35*	1
Cn1c2ccccc2c(=O)c2c(=O)n(C3CCCCC3)c(-c3cccs3)nc21	-4	116*	23	-32*	-13
CCc1ccccc1NC(=O)C(=O)c1cc(C)n(-c2ccccc2F)c1C	-2	2	0	-8	1
O=[N+]([O-])c1ccc(NC(=S)N2CCN(c3ccccc3)CC2)cc1	-10	9	1	-40*	-3
O=C(COC(=O)C12CC3CC(CC(O)(C3)C1)C2)NCCc1ccc(Cl)cc1	-14	1	0	-40*	-8
COc1ccc(Nc2cc(C)c3cc(NC(=O)COc4cccc(C)c4)ccc3n2)cc1	-3	6	1	-15	1
Cc1ccc(N(CC(=O)NC2CCCC2)C(=O)CCCC(=O)Nc2ccccn2)cc1C	-7	1	-2	-46*	3
NS(=O)(=O)c1ccc(CCNC(=O)CN2CCC(Cc3ccccc3)CC2)cc1	-4	19	0	-44*	4
COC(=O)c1sc(S(=O)(=O)N2CCC(C(N)=O)CC2)c(C(=O)OC)c1C	-1	1	1	-20	9
CCc1cccc(NC(=O)CCS(=O)(=O)c2ccc3nc(C)sc3c2)c1	-2	1	0	4	-3
CC1CCCC(NC(=O)COC(=O)COc2ccc(Cl)cc2)C1C (configuration not stated)	0	2	0	-10	-4
O=S(=O)(Nc1ccc(-c2ccc(N3CCCC3)nn2)cc1)c1cc(F)ccc1F	0	-1	0	-6	5
COc1cccc(N/C(SCc2ccccc2F)=C(/C#N)C(=O)NCc2cccs2)c1	-3	34*	2	-40*	-3
CCOc1ccc(N2CC(C(=O)Nc3ccccn3)CC2=O)cc1 (configuration not stated)	-9	-1	0	-36*	-2
Cn1c(=O)c2cc(S(=O)(=O)N3CCOCC3)ccc2n(C)c1=O	5	-1	-1	-31*	14
N#C/C(=C\c1sc(N2CCOCC2)nc1-c1ccccc1)C(=O)Nc1cccc2ccccc12	2	40*	11	-5	3
COC(=O)C1=C(C)Nc2ncnn2C1c1ccc(OCc2ccccc2)cc1 (configuration not stated)	-5	4	0	-38*	-8
Cc1cc(C(=O)COC(=O)C2=NNC(=O)CC2)c(C)n1-c1ccc(OC(F)F)cc1	-3	11	0	-35*	6
Nc1nc(CSc2ccc(Cl)cc2)nc(N2CCCCC2)n1	3	3	0	0	2
CCc1cccc(C)c1NC(=O)CN(C)S(=O)(=O)c1ccc(-c2ccc(=O)[nH]n2)s1	5	1	0	-18	0
Cn1ccc(C(=O)Nc2ccc(Br)cc2Br)n1	-16	1	0	-43*	-2
CCOC(=O)N1CCc2c(sc3c2c(=O)n(-c2ccc(Cl)cc2)c(=O)n3CC(=O)c2ccc(F)cc2)C1	-4	22	5	-31*	5
COc1cccc(-n2c(SC)nnc2-c2cnccn2)c1	-2	1	0	-45*	-6
SMILES	D1 potentiator	D1 agonist	TRHR agonist	D1 antag	TRHR enhancer
COc1ccc(C(=O)CCN2CCN(c3ccccc3OC)CC2)cc1	-12	5	-1	-46*	6
CCOC(=O)C1(CC2CC2)CCN(Cc2cn[nH]c2-c2ccccc2)CC1	-4	3	2	7	-7
COc1ccccc1NC(=O)Cn1cc(S(=O)(=O)Cc2ccccc2)c2ccccc21	3	3	0	-12	-2
CCCC(=O)NC(c1ccc(OC)cc1)c1c(O)ccc2ccccc12 (configuration not stated)	-4	3	0	5	4
COc1ccccc1OCCCCNCCO	-18	0	0	-12	-11
CC(=O)Nc1nc(S(=O)(=O)c2ccc(C)cc2)c(Cl)s1	1	1	0	-5	-4
COc1cccc(OCc2cc(C(=O)N(Cc3ccccc3)CC3CC3)no2)c1	-6	48*	3	0	-3
CCN1CCN(C(c2ccc(OC)cc2)c2c(O)cc(C)n(CCOC)c2=O)CC1 (configuration not stated)	3	0	0	-7	-4
CCCn1c2ccccc2c2cnn(CC(=O)NCc3ccc(OC)cc3)c(=O)c21	-3	1	-1	-1	1
O=C(NCCOc1ccccc1)c1ccccc1[N+](=O)[O-]	-2	1	0	1	4
CNC(=O)c1cc2cc(OC)ccc2oc1=O	3	0	1	0	0
C=CCn1c(=O)c2ccc(C(=O)NCc3ccccc3)cc2n(Cc2ccc(C)cc2)c1=O	-4	-2	-2	-30*	3
O=C(COc1ccc(Nc2ccccc2)cc1)OCC(=O)N1CCCCC1	-3	11	-1	-37*	-4
CC1=Nc2ccccc2/C1=C\c1nc(-c2ccc(C(F)(F)F)cc2)oc1O	-12	79*	25	19	-8
O=C(CCN1C(=O)[C@@H]2Cc3ccccc3CN2C1=O)N[C@@H](C(=O)O)c1ccccc1	2	0	0	-25	-3
CC1(c2ccccc2)NC(=O)N(CC(=O)Nc2ccccc2N2CCCC2)C1=O (configuration not stated)	-5	38*	3	3	8
COc1cccc2c1C(=O)c1c(O)c3c(c(O)c1C2=O)C[C@@](O)(C(C)=O)C[C@@H]3O[C@H]1C[C@H](N)[C@H](O)[C@H](C)O1	-3	44*	20	12	-2
N#Cc1c(NC(=O)C2CCCO2)sc2c1CCCCCC2 (configuration not stated)	3	6	1	-32*	0
O=C1S/C(=C\c2ccc(N3CCOCC3)o2)C(=O)N1Cc1ccc(F)cc1	-6	42*	22	9	-5
Cc1ccccc1CNC(=O)c1oc2c(c1C)-c1nn(Cc3ccc(Cl)cc3)cc1CC2	1	1	0	7	-4
